Results: PubChem BioAssay (Tox21)
Inconclusive results are not listed. Unmarked numbers belong to inactive results. The call rests on the fitted dose curve; in most records, active means well fitted cell-killing curve with a large enough effect in the repeat runs; inconclusive means weak or mixed curves, or effect the other way; inactive means no such curve, though single readings can be large or run the other way. Where a SMILES comes first, the peptide text is derived from it. [ ]: non-standard residue; d: D form. pGlu = O=C1CC[C@@H](C(=O)O)N1

Experiment: qHTS assay to identify small molecule agonists of the vitamin D receptor (VDR) signaling pathway - cell viability counter screen (AID 743224); further: nearly all actives have a fitted effect of over 50% in size
Settings: VDR-bla HEK293T viability, CellTiter-Glo luminescence, 16 h; series mostly up to 62.6 µM; activity change, negative = cytotoxicity: at the top concentration
Excerpt: U.S. Tox21 Program National Center for Advancing Translational Sciences [NCATS] NIH Chemical Genomics Center [NCGC] U.S. Environmental Protection Agency [EPA] National Institutes of Environmental Health Sciences [NIEHS] National Toxicology Program [NTP] U.S. Food and Drug Administration [FDA] Tox21 Assay Overview: The vitamin D receptor (VDR), a member of nuclear hormone receptor superfamily, plays a critical role in calcium homeostasis and bone metabolism. It is also involved in cell differentiation and growth, and thrombogenicity. […] The cytotoxicity of the Tox21 compound library against the VDR-bla cell line was tested in parallel by measuring the cell viability using CellTiter-Glo assay (Promega, Madison, WI) in the same wells.
Tox21 Assay Protocol Summary: VDR-bla cells were dispensed at 2,000 cells/6 uL/well into black wall/clear-bottom 1536-well plates using a Multidrop Combi (Thermo Fisher Scientific, Waltham, MA) dispenser. After the assay plates were incubated at a 37C and 5% CO2 for 4 h, 23 nL of compounds dissolved in DMSO, positive controls or DMSO only was transferred to the assay plate by a Pintool station (Kalypsys, San Diego, CA). The plates were incubated at 37C and 5% CO2 for 16 h. After 1 uL of LiveBLAzerTM B/G FRET substrate was added using a Bioraptr Flying Reagent Dispenser (FRD) workstation (Beckman Coulter, Indianapolis, IN, USA), the plates were incubated at room temperature for 2 h, and fluorescence intensity was measured by an Envision plate reader (PerkinElmer, Shelton, CT). For cell viability readout that measures cytotoxicity, 3 ul/well of CellTiter-Glo reagent was added into the assay plates using a FRD. After 30 min incubation at room temperature, the luminescence intensity in the plates was measured using a ViewLux (PerkinElmer) plate reader.
On the % scale 0 is the no-effect control and ±100 the full control effect.

Structure (SMILES)	activity change, negative = cytotoxicity
Cc1cccc(C)c1NC(=O)CC12CCCN1CCC2	-2.7%
COc1cc(C(=O)NCc2ccc(OCCN(C)C)cc2)cc(OC)c1OC	10.7%
CCOC(=O)COc1cc(-n2ncc(C(F)(F)F)c(C)c2=O)c(F)cc1Cl	-0.182%
CC[N+](CC)(CC(=O)Nc1c(C)cccc1C)Cc1ccccc1 (tested in a mixture with another compound)	0.216%
NO	7.67% [at 81.1 µM]
CCN(C=O)CC	3.99% [at 81.1 µM]
O=S(=O)(O)c1cccc2c(S(=O)(=O)O)cccc12	4.62%
[Ca+2]	4.15%
CC(C)NNC(=O)c1ccncc1	11.2%
CNC(=O)Nc1ccc(Cl)c(Cl)c1	6.98%
CC(=O)C1CCCCC1=O (stereo not given)	-4.71%
CCC(=O)OCc1ccccc1	13.8%
CC1=CCC(O)(C(C)C)CC1 (stereo not given)	22.6%
NC(=O)N1c2ccccc2CC(=O)c2ccccc21	4.07%
CCCCCCC#CC(=O)OC	8.91%
CC(C)C[C@@H](N)C(=O)O	1.04% [at 29.1 µM]
CC1=C(C/C=C(\C)CCC[C@H](C)CCC[C@H](C)CCCC(C)C)C(=O)c2ccccc2C1=O	-2.26%
C1CCC2(CCCCO2)OC1	7.39%
CC(COc1ccccc1)NN (stereo not given)	7.18%
CCOC(=O)C(=O)CCCCCCl	7.22%

Structure (SMILES)	activity change, negative = cytotoxicity
CCCC[N+](C)(CCCC)CCCC	-12.8%
CCNC(=O)[C@@H]1CCCN1C(=O)[C@H](CCCN=C(N)N)NC(=O)[C@H](CC(C)C)NC(=O)CNC(=O)[C@H](Cc1ccc(O)cc1)NC(=O)[C@H](CO)NC(=O)[C@H](Cc1c[nH]c2ccccc12)NC(=O)[C@H](Cc1cnc[nH]1)NC(=O)[C@@H]1CCC(=O)N1 ([pGlu]HWSYGLRP-NHEt)	14.3%
CC(C)=CCC/C(C)=C/C#N	-11.9% [at 81.1 µM]
O=S(=O)(O)c1cccc2ccccc12	6.08%
CCOCC(C)O (stereo not given)	21.2%
CCOC(=O)CCC(=O)OCC	-24.7%
CC(C)CCCO	15.3%
CCCCOCCOC(=O)COc1cc(Cl)c(Cl)cc1Cl	0.475%
CC(C)C1CCC(O)CC1 (stereo not given)	-0.615%
Nc1ccncc1N	5.21%
CN1CCN(c2cc3c(nn2)Oc2ccccc2N3C)CC1	10.1% [at 29.1 µM]
NCCCC(N)(C(=O)O)C(F)F (stereo not given)	10.9%
c1ccc2sc(SN3CCOCC3)nc2c1	9.24%
CCCCCCCCCCOc1cc2c(=O)c(C(=O)OCC)c[nH]c2cc1OCC	-0.151% [at 5.95 µM]
CN(C)C(=O)Oc1ccc[n+](C)c1	13.1%
CNCC(O)c1ccc(O)c(O)c1 (stereo not given)	0.88%
COCCOCC(OC)OC	2.91%
CO[C@@]1(NC(=O)CSC[C@@H](N)C(=O)O)C(=O)N2C(C(=O)O)=C(CSc3nnnn3C)CS[C@@H]21	0.911%
CN1CCC(=C2c3ccccc3CCc3cccnc32)CC1	0.603%
Nc1ccn([C@@H]2O[C@H](CO)[C@@H](O)[C@@H]2O)c(=O)n1	16.2%
